Luciferase inh – inhibitors of firefly luciferase; purified firefly luciferase, luminescence, 8 min; Potency, µM (titrated, usually from 57.1 µM), usual class: inhibitors; actives 2.2% (n = 72,000); AID 411; also: nearly all actives have a fitted effect of over 40% in size
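Firefly luciferase (PKLight detection mix) with 10 uM ATP in pH 7.2 imidazole buffer (KCl, MgCl2, Tween 20, BSA). Compounds tested across a concentration series (qHTS). Luminescence read after 8 min at ambient temperature.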
HSD17B inh – inhibitors of human HSD17B10 dehydrogenase; actives 7.6% (n = 75,000); recombinant HSD17B10, NADH fluorescence kinetic; Potency, µM (top dose mostly 57.1 µM), actives largely listed as inhibitors; AID 893; Q99714;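 also: the protocol describes HADH2 (HSD17B10) and not the HSD17B4 of the title; nearly all actives have a fitted effect of over 70% in size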
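20 nM HADH2, pH 9.0 Tris/Tween; cpd preinc 15 min RT; start w/ 1 mM NAD+ + 90 uM b-hydroxybutyryl-CoA; kinetic fluor ex360/em450 q30s x 4 min; delta last-first.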
Bst PK mod – pyruvate kinase (B. stearothermophilus) modulation; purified pyruvate kinase, luminescence ATP production; ribose 5-phosphate activator present at AC10; Potency, µM; actives 1.2% (n = 51,000); in the data active = potency below about 11 µM; inconclusive = mostly about 12 µM to 25 µM;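 the screen sought inhibitors and activators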
15-hLO inh – inhibitors of human 15-lipoxygenase (ALOX15); actives 1.4% (n = 74,000); purified 15hLO-1, xylenol orange hydroperoxide absorbance; Potency, µM (doses to about 57.1 µM), hits mostly inhibitors; AID 887; P16050; also: nearly all actives have a fitted effect of over 55% in size
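Quantitative HTS in 25 mM Hepes pH 7.5 containing 0.01% Triton X-100: human 15hLO-1 at 40 nM, arachidonic acid at 50 uM, 6 min turnover. Product quantified via ferrous oxidation/xylenol orange, 573:405 nm absorbance ratio.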
ERK AVP block – inhibitors of vasopressin-stimulated ERK signaling pathway | HEK293-V1b, vasopressin-stimulated pERK AlphaScreen | Potency, µM (doses to about 57.5 µM), hits mostly inhibitors | actives 0.99% (n = 72,000); also: nearly all actives have a fitted effect of over 55% in size
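HEK293 cells stably expressing V1b receptor, seeded overnight in 1% FBS, were treated with compounds for 30 min at 37C, then stimulated 5 min with 25 nM vasopressin; phospho-ERK read by AlphaScreen SureFire after lysis.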
HADH2 inh – HADH2 (human) dehydrogenase inhibition. Q99714. recombinant HADH2, NADH fluorescence, beta-hydroxybutyryl-CoA. Potency, µM (titrated, usually from 57.1 µM), actives largely listed as inhibitors. actives 3.4% (n = 73,000). AID 886; also: nearly all actives have a fitted effect of over 60% in size
Target sequence (Q99714 whole entry, looked up, one chain of several): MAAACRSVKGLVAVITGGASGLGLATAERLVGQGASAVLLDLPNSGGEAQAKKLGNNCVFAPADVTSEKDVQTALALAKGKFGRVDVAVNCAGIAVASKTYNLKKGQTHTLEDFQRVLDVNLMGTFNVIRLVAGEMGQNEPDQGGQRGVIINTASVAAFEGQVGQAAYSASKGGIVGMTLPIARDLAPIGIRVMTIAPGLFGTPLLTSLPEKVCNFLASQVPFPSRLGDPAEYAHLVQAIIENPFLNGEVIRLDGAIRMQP
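Buffer 100 mM Tris-HCl pH 9.0/0.01% Tween-20; HADH2 20 nM; NAD+ 1 mM; beta-hydroxybutyryl-CoA 90 uM (all final). 15 min cpd preincubation, RT.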
A number is an active result; n = inactive; u = inconclusive; x = no result shown; [ ] = another dose, or the depositor's remark. Rows were chosen to be rich in hits. Some 11% of all compounds tested hit in one or more screens of this group. Unless noted, calls follow the shape of the dose curve; as a rule, active = well fitted curve in the direction sought with a large enough effect; inconclusive = small, poorly fitted or top-dose-only effect, or another doubt; inactive = no such curve, though single readings can be large; an effect the other way counts as inactive or inconclusive.

SMILES	Luciferase inh	HSD17B inh	Bst PK mod	15-hLO inh	ERK AVP block	HADH2 inh
CC1=C(C(=O)OCc2ccccc2)C(c2ccc(C3CCCCC3)cc2)NC(=O)N1CCCCCC(=O)O (stereo not given)	x	u	x	n	n	n
COc1cccc(Cn2c(=O)c(-c3cccs3)nc3cnc(OC)nc32)c1	n[11.4 µM]	25.1µM	x	n	n	n
Cc1cc(C)nc(NS(=O)(=O)c2ccc(-n3cccc3)cc2)n1	n	15.8µM	n	n	n	n
O=C1c2ccc(Oc3ccc4c(c3)C(=O)N(CCCCO)C4=O)cc2C(=O)N1CCCCO	n	u	n	n	20µM	n
N#Cc1nc(-c2ccco2)oc1NCc1ccco1	n	31.6µM	n	n	n	u
c1ccc2c(c1)nnn2CN1CCOCC1	n[11.4 µM]	n[11.4 µM]	x	n[11.4 µM]	n[11.5 µM]	n[11.4 µM]
C[C@H]1[C@H](C)OC(=O)C[C@H](O)C[C@H](O)C[C@H](O)CC[C@H](O)[C@H](O)CC(=O)C[C@H](O)[C@H](C(=O)O)[C@H](O)C[C@H](O[C@@H]2O[C@@H](C)[C@H](O)[C@@H](N)[C@@H]2O)C=CC=CC=CC=CCCC=CC=C[C@@](C)(O)[C@H]1O	n[11.4 µM]	u	x	u	n[11.5 µM]	n[11.4 µM]
Cc1cc2oc(=O)cc(C)c2c(=O)o1	n	n	n	n	n	n
C=CCn1c(NC(=O)c2ccccc2Cl)c(C#N)c2nc3ccccc3nc21	n	31.6µM	n	n	n	u
Cc1ccc2[nH]c(=O)c(C(c3nnnn3C(C)(C)C)N(Cc3ccco3)CC3CCCO3)cc2c1 (stereo not given)	n	20µM	n	u	n	n
COc1ccc(NC(=O)c2cc(-c3ccc(C)o3)nc3ccccc23)cc1OC	2.5µM	u	3.7	32µM	n	n
CCOc1ccc(C2C=C(c3ccccc3)Nc3ncnn32)cc1 (stereo not given)	n	x	u	x	x	x
CCOC(=O)N1CCC(c2cc(=O)n3[nH]c(C)c(-c4ccc(F)cc4)c3n2)CC1	n	20µM	x	n	n	n
Cc1ccc2oc(-c3cccc(NC(=O)C4CCCO4)c3)nc2c1 (stereo not given)	20µM	25µM	n	n	n	n
CN(C)c1ccc(C(=O)Nc2nc3c(s2)CCCC3)cc1	5µM	u	x	n	x	25µM
COc1ccc(-c2nnc3ccc(SCC(=O)NCc4ccco4)nn23)cc1OC	n	n	n	n	n	n
O=S(=O)(O)n1ccnc1 (tested in a mixture with another compound)	n[11.4 µM]	n[11.4 µM]	x	n[11.4 µM]	n[11.5 µM]	n[11.4 µM]
Cc1ccc(-c2cc3c(nn2)-c2ccccc2C3=O)cc1	0.25µM	n	x	n[11.4 µM]	u	n[11.4 µM]
Cn1cccc1Cc1nnc(SCC(=O)N2CCc3ccccc32)n1CCc1ccccc1	n	n	x	n	16µM	n
Cn1nnnc1SCc1nnc(-c2ccc(Cl)cc2)o1	n	n	n	n	n	n
CCNc1ncc2nc(-c3ccccc3)c(=O)n(C)c2n1	n[11.4 µM]	25µM	x	n	n	0.79µM
CCN1CCN(C(c2cc3cc4c(cc3[nH]c2=O)OCO4)c2nnnn2C(C)(C)CC)CC1 (stereo not given)	n	25.1µM	n	u	n	u
Cc1ccc2c(c1)c1nc3ccccc3nc1n2CCN1CCOCC1	n	n	u	n	n	n
CC(C)C1=CC2=CC[C@H]3[C@@](C)(CCC[C@]3(C)C(=O)O)[C@@H]2CC1	n[11.4 µM]	x	x	x	x	u
COc1cc2c(=O)n(CCCN3CCOCC3)c(=S)[nH]c2c(OC)c1OC	n	n	n	n	n	31.6µM
SMILES	Luciferase inh	HSD17B inh	Bst PK mod	15-hLO inh	ERK AVP block	HADH2 inh
COc1cc(NC(=O)CN2C(=O)c3ccccc3C2=O)c(C(=O)O)cc1OC	n	n	x	n	n	n
CN1CCc2c(sc(/N=C/c3cccs3)c2C(N)=O)C1	n	32µM	n	u	n	u
O=C(Nc1ccc2c(c1)OCO2)Nc1ccc(Br)cn1	n	n	x	n	n	n
C=CCn1c(SCC(=O)N2CCOCC2)nc2scc(-c3ccco3)c2c1=O	n	n	n	u	31.6µM	n
N#Cc1nc(-c2cccs2)oc1NCc1ccco1	n	25.1µM	n	n	u	u
COc1ccc2cc(CN(CCCN3CCOCC3)Cc3nnnn3C3CCCCC3)c(=O)[nH]c2c1	n	25µM	n	u	n	n
O=C(O)[C@@H]1[C@@H](C(=O)NCc2cccnc2)[C@@H]2C=C[C@@H]1O2	n[11.4 µM]	n[11.4 µM]	x	n[11.4 µM]	n[11.5 µM]	n[11.4 µM]
CC1=CC(C)(C)N2C(=O)C3(N=C(N)NC(Nc4ccccc4)=N3)c3cc(C)cc1c32 (stereo not given)	n	n	n	25µM	u	n
COc1cc(OC)c(C2CC(=O)N3CN(c4ccccc4)CSC3=C2C#N)cc1OC (stereo not given)	n	u	n	u	n	u
CO/N=C(\C)CCN1CCc2nc(-c3ccccc3)c(-c3ccccc3)cc2C1	n[11.4 µM]	n[11.4 µM]	x	n[11.4 µM]	n[11.5 µM]	n[11.4 µM]
CC(=O)O[C@H]1C(=O)[C@]2(C)[C@H]([C@H](OC(=O)c3ccccc3)[C@@]3(O)C[C@H](OC(=O)[C@@H](O)[C@@H](NC(=O)c4ccccc4)c4ccccc4)C(C)=C1C3(C)C)[C@]1(OC(C)=O)CO[C@@H]1C[C@@H]2O	n[11.4 µM]	x	x	x	x	n
Cc1c(CCC(=O)O)c(=O)oc2cc3occ(-c4ccc(F)cc4)c3cc12	n	u	8.3	n	n	n
O=C(CCC(=O)N1CCc2ccccc21)N1CCc2ccccc21	n	n	n	n	n	n
COc1ccccc1CN1CCCC2(CCN(C(=O)c3cc(C(F)(F)F)cc(C(F)(F)F)c3)CC2)C1	n[11.4 µM]	n	x	n	n	n
O=C(CSC1=Nc2ccccc2C2=NC(CC(=O)NC3CCCCC3)C(=O)N12)NCc1ccco1 (stereo not given)	n	32µM	n	n	n	u
Cc1cccc(OCC(=O)Nc2ccc3c(c2)OCCO3)c1	13µM	n	n	n	n	n
O=C(NC1=NCCS1)c1ccc(OCC2CCCO2)cc1 (stereo not given)	25µM	n	x	n	n	n
CCOc1ccc2cc(C#N)c(SCC(=O)N3CCCC3)nc2c1	n	13µM	n	n	n	n
CCN(CC)C(=O)CSC1=C(C#N)C(c2ccco2)C(C(=O)OCCOC)=C(C)N1 (stereo not given)	n	x	n	x	x	x
C=CCCCCCCC=C	x	n	x	n	n	n
COC(=O)NC(CC(C)=O)c1cccc(F)c1 (stereo not given)	x	n[11.4 µM]	x	n[11.4 µM]	n[11.5 µM]	n[11.4 µM]
CCNc1ncc2nc(-c3cccs3)c(=O)n(CCc3ccccc3)c2n1	n[11.4 µM]	u	x	n	u	n
CC(=O)c1cc2c(cc1NC(=O)c1cc(C)nn1-c1ccccc1)OCO2	n	32µM	x	n	n	n
COc1cccc(-c2nccc(NCc3cccs3)n2)c1	n[2.29 µM]	n	x	n	n	n
O=C(Nc1cccc(Cl)c1)Nc1ccc2c(c1)OCO2	16µM	n	x	n	u	n
Cc1nnc(SCCn2c(N3CCN(c4ccccc4)CC3)nc3c2c(=O)n(C)c(=O)n3C)s1	n	13µM	x	u	x	n
O=S(=O)(c1ccccc1)N1CCC2(CCN(Cc3nccs3)CC2)CC1	n[11.4 µM]	n	x	n	u	n
O=C(CSc1nnc(-c2cccs2)o1)N1CCCc2ccccc21	n	n	n	n	n	n
O=C(O)C(F)(F)C(F)(F)C(F)(F)C(F)(F)C(=O)O	n[11.4 µM]	n[11.4 µM]	x	n[11.4 µM]	n[11.5 µM]	n[11.4 µM]
C[C@H](CCC(=O)NN)[C@@H]1CC[C@@H]2[C@H]3CC[C@H]4C[C@@H](O)CC[C@@]4(C)[C@@H]3CC[C@]21C	n[11.4 µM]	n[11.4 µM]	x	n[11.4 µM]	n[11.5 µM]	n[11.4 µM]

Bioassay records: PubChem, National Center for Advancing Translational Sciences (NCATS)
